L3MBTL1 inh: inhibitors of human L3MBTL1; AlphaScreen L3MBTL1–H3K9me1 peptide binding; Potency, µM (top dose mostly 57.1 µM), inactives show at the top dose activity, negative = inhibition, usual class: inhibitors; actives 0.66% (n = 230,000); also: potency is read from the fitted curve at half-maximal effect; % is scaled to controls: 0 for no effect and ±100 for the full control effect; nearly all actives have a fitted effect of over 60% in size
Target sequence (Q9Y468 whole entry, looked up): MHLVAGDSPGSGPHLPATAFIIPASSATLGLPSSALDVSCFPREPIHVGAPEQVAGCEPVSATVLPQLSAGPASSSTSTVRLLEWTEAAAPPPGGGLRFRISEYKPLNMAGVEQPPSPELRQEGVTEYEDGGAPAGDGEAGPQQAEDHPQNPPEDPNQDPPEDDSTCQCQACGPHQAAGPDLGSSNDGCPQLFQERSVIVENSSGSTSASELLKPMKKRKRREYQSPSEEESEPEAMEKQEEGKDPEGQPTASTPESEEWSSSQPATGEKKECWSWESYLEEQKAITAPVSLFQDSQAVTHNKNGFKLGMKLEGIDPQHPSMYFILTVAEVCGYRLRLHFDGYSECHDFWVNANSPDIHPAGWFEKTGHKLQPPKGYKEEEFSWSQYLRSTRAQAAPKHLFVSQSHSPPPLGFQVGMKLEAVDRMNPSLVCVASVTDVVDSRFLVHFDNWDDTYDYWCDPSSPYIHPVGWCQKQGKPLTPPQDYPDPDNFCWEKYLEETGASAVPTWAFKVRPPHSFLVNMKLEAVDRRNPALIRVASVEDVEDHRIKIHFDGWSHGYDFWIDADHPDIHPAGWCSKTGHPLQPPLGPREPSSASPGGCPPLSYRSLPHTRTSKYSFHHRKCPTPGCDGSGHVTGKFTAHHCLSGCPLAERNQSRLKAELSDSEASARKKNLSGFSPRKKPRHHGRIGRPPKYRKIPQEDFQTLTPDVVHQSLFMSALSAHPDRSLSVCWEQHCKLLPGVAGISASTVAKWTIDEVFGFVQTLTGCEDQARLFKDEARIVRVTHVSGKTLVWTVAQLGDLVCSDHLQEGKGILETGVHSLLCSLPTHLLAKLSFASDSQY
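First, the protein-peptide complex forms for 30 min at room temperature (L3MBTL1 50 nM, biotinylated H3K9me1 peptide 75 nM). Next, compounds are pin-transferred and incubated 30 min. Finally, AlphaScreen beads are added and read after 30 min.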
JMJD2A Tudor: inhibitors of human JMJD2A Tudor domain; O75164; AlphaScreen JMJD2A-Tudor / H3K4me3 peptide binding; Potency, µM (highest dose often 114 µM), without a hit: top-dose activity change, negative = inhibition, usual class: inhibitors; actives 4.4% (n = 390,000); AID 504339; also: potency is read from the fitted curve at half-maximal effect; % is scaled to controls: 0 for no effect and ±100 for the full control effect; nearly all actives have a fitted effect of over 50% in size
PI5P4Ka inh: PI5P4K alpha (human) kinase inhibition | P48426 | PI5P4Kalpha enzyme, ADP-Glo luminescence, 60 min; active compounds read low | max response, % | actives 1.2% (n = 330,000); active = max response of -50% or lower; inconclusive = between -30% and -50%; inactive = -30% or higher; also: value at the top dose of about 77 µM; % is scaled to controls: 0 for no effect and ±100 for the full control effect
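qHTS, 1536-well: enzyme/substrate mix, compound by pin tool, 5 microM ATP final; RT 60 min; ADP-Glo reagents 1 (45 min) then 2 (30 min); luminescence.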
BAZ2B inh: BAZ2B (human) inhibition; Potency, µM (series often up to 114 µM), for inactives: at the top dose activity change, negative = inhibition, actives largely listed as inhibitors; actives 4.4% (n = 360,000); Q9UIF8; AlphaScreen BAZ2B-H3K14Ac peptide displacement; AID 504333; also: potency is read from the fitted curve at half-maximal effect; % is scaled to controls: 0 for no effect and ±100 for the full control effect; nearly all actives have a fitted effect of over 60% in size
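AlphaScreen displacement: compounds (up to 110uM) incubated 30 min at room temperature with a preformed 50 nM BAZ2B/50 nM biotinylated H3K14Ac peptide complex in PBS pH 7.4 with Tween-20. Donor and acceptor beads at 10 ug/mL final added, 20 min light-protected before reading.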
KDM4E inh: JMJD2E (human) inhibition. B2RXH2. JMJD2E catalytic domain, FDH-coupled NADH fluorescence (FDH is formaldehyde dehydrogenase). Potency, µM (series often up to 57.1 µM), for inactives: at the top dose activity change, negative = inhibition, hits mostly inhibitors. AID 2147. actives 1.6% (n = 230,000); active = well fitted inhibition curve with a large enough effect, not every such curve was filed as active; inconclusive = small, poorly fitted or top-dose-only effect, or another doubt; inactive = no such curve, though single readings can be large or run the other way;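 also: potency is read from the fitted curve at half-maximal effect; 0% = wells with enzyme and -100% = buffer wells without enzyme; nearly all actives have a fitted effect of over 50% in size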
HP1b binding inh: blocks HP1-beta chromodomain binding to methylated histone tails; actives 0.56% (n = 390,000); P83916; Potency, µM (doses to about 114 µM), inactives show at the highest dose activity change, negative = inhibition, usual class: inhibitors; AlphaScreen HP1-beta / biotin-H3K9me3 peptide binding; AID 540317; also: potency is read from the fitted curve at half-maximal effect; nearly all actives have a fitted effect of over 70% in size
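HP1-beta protein (50 nM final) preincubated 30 min at room temperature with biotinylated H3(1-18)K9me3 peptide (50 nM) in PBS pH 7.4, 0.01% Tween-20, then compound added for 30 min. AlphaScreen streptavidin donor/nickel chelate acceptor beads (10 ug/mL final), 30 min dark, luminescence read.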
The depositor's hits bear a star; ? = inconclusive; . = no result shown; ! = not active in a repeat; [ ] = dose if it differs, or a comment. Compounds with a hit are over-represented: about 5.7% of the library has one in this group of screens. Unless noted, calls follow the shape of the dose curve; as a rule, active = well fitted inhibition curve with a large enough effect; inconclusive = small, poorly fitted or top-dose-only effect; inactive = no such curve, though single readings can be large or run the other way.

SMILES	L3MBTL1 inh	JMJD2A Tudor	PI5P4Ka inh	BAZ2B inh	KDM4E inh	HP1b binding inh
O=C1NC(=O)C(=Cc2cc3c(cc2[N+](=O)[O-])OCO3)C(=O)N1	-5%	-35%	?	-29%	?	0%
CC1C(=O)OC2C1CC[C@@]1(C)C=CC(=O)[C@@]3(C)O[C@@]213 (stereo partly specified)	.	.	.	.	4%	.
Cc1ccc(N2C(=O)NC(=O)/C(=C/C=C/c3ccco3)C2=O)cc1	?	-20%	-24	-26%	-22%	12%
Cc1ccc(/C=C2/C(=O)NC(=O)N(C)C2=O)cc1	3%	-14%	-2	-33%	-12%	20%
Oc1ccccc1CN(CCc1ccccc1)Cc1ccccc1	4%[2.29 µM]	45µM*	15	?	.	-20%
CC1=CC(=O)c2c(O)cccc2C1=O	.	.	.	.	8.9µM*	.
COc1ccc(-c2cc(C(=O)N3CCN(c4ccccc4OC)CC3)c3cc(C(C)C)ccc3n2)cc1	.	-25%	.	?	.	20%
Cc1cc(/C=C2\C(=O)NC(=O)N(c3ccc(F)cc3)C2=O)c(C)n1-c1cccc(C(=O)O)c1	?	-26%	-50*	-36%	-13%	6%
CC(=O)N1CCCSC1=Nc1ccccc1	-5%	2%	1	-12%	-3%	40%
COC(=O)c1ccc(COC(=O)c2nn(C)c(=O)c3ccccc23)cc1	6%[11.4 µM]	3%	1	-29%	6%	56%
Clc1ccc(CCC(Cn2ccnc2)Sc2c(Cl)cccc2Cl)cc1 (stereo unspecified)	?	25µM*	14	?	.	-13%
CCCCCCCCN=Cc1c(O)[nH]c(=O)[nH]c1=O	.	-7%	-1	2%	3%	27%
NC(=NCCC[C@H](N)C(=O)O)N[N+](=O)[O-]	.	.	.	.	3%	.
O=C1NC(=O)N(Cc2ccc(F)cc2)C(=O)/C1=C\C=C\c1ccco1	.	-20%[11.4 µM]	-75*	56µM*	-3%	9%
Cc1ccc(OP2(=O)Nc3cc(C)c(C)cc3S2)cc1 (stereo unspecified)	.	1.3µM*	5	.	.	-7%[57 µM]
CCOP(=S)(OCC)SCn1c(=O)oc2cc(Cl)ccc21	.	.	.	.	-12%	.
O=C(N/N=C/c1c(O)n(Cc2ccc(F)cc2)c(=S)[nH]c1=O)c1ccncc1	-28%	100µM*	?	79µM*	?	13%
CC[C@@H]1[C@@H]2C[C@H]3[C@H]4N(C)c5ccccc5[C@@]45C[C@@H]([C@@H]2[C@@H]5O)N3[C@H]1O	.	.	.	.	5%[25.5 µM]	.
CCN1C(=O)CC(=O)N(CC)C1=S	.	.	-55*	.	.	.
CN(C)c1ccc(P(=O)(OC2CCCCC2)C(Nc2ccccc2)c2cccnc2)cc1 (stereo unspecified)	.	-21%	0	40µM*	-21%	-17%
CP(=O)(O)C1=CCNCC1	.	.	.	.	8%	.
CCCN(CC#CCOc1ccc(OC)cc1)CCC	0%	6.3µM*	2	56µM*	?	-47%
C=CCC1C(=O)NC(=S)NC1=O	.	89µM*	-63*	6%	-12%	-19%
Cc1ccc(N2C(=O)NC(=O)/C(=C/c3ccoc3)C2=O)cc1	.	10µM*	-83*	7.9µM*	?	10µM*
COc1ccc(OCCOc2cccc(C=C3C(=O)NC(=O)NC3=O)c2)cc1	?	.	.	-36%	.	.
SMILES	L3MBTL1 inh	JMJD2A Tudor	PI5P4Ka inh	BAZ2B inh	KDM4E inh	HP1b binding inh
O=S1(=O)N(CCN2CC=C(c3c[nH]c4cc(F)ccc34)CC2)c2cccc3c2N1CCC3	-13%	?	28	?	16µM*	-17%
COc1ccc(OC)c(CN2CCN(C(=O)COc3cccc(C)c3)CC2)c1	-3%	3.5µM*	2	?	?	?
CCOc1ccc(N2C(=O)NC(=O)/C(=C/c3cnc(SC)nc3)C2=O)cc1	.	?	-30	?	35µM*	-38%
CCN1C[C@]2(C)CC[C@H](O)[C@@]34[C@@H]5C[C@@H]6[C@@H](OC)C[C@@](O)(C5[C@H]6O)[C@@H](C[C@@H]23)[C@@H]14	.	.	.	.	6%	.
O=C(OCC(=O)N1CCOCC1)c1ccc[nH]c1=O	4%	18µM*	-1	.	-7%	-4%
CC1CN(c2ccccc2)NC1=O (stereo unspecified)	?	13%	0	-22%	-2%	40%
CC(C)COP(=O)(c1ccc(N(C)C)cc1)C(Nc1ccccc1)c1ccccc1 (stereo unspecified)	-4%	-35%[57.1 µM]	6	?	?	48%
Cn1cccc1/C=C1\C(=O)NC(=O)N(Cc2ccccc2)C1=O	.	?	-58*	50µM*	-10%	?
N/C(=N\N=C/c1ccc(-c2ccc(O)c(C(=O)O)c2)o1)N[N+](=O)[O-]	11µM*	11µM*	.	25µM*	?	16µM*
CN1/C(=C\C=C2C(=O)NC(=S)NC2=O)C(C)(C)c2ccccc21	4%	-26%	-17	?	-5%	-7%
COc1ccc(N2C(=O)NC(=O)/C(=C\c3ccccc3[N+](=O)[O-])C2=O)cc1	4%	-16%	-8	-15%	?	13%
O=C1NC(=O)C(=Cc2ccccc2Oc2ccc(F)cc2)C(=O)N1	.	-2%	?	16%	-13%	42%
O=C1Nc2ccccc2/C1=C/c1nc2ccccc2c(=O)n1-c1ccc(O)cc1	.	-26%	-21	40µM*	-6%	-22%
CC1OC(O[C@@H]2C(O)CC(O[C@@H]3C(O)C[C@@H](OC4CC[C@]5(C)[C@H](CC[C@H]6[C@@H]5CC[C@]5(C)C(C7=CC(=O)OC7)C(O)C[C@@]65O)C4)OC3C)OC2C)CC(O)C1O (stereo partly specified)	.	.	.	.	-2%	.
C=CCn1c(O)c(/C=C2/C=c3ccccc3=N2)c(=O)[nH]c1=S	-3%	-4%	-20	-9%	.	24%
CN(C)[C@@H]1C(=O)C(C(N)=O)=C(O)[C@@]2(O)C(=O)C3=C(O)c4c(O)cccc4[C@@](C)(O)C3[C@H](O)C12 (stereo partly specified)	3.2µM*	3.2µM*	-88*!	6.3µM*	.	14µM*!
COC(=O)C1=C(C(=O)OC)C2OC1c1cc3ccccc3cc12	.	89µM*	-15	.	.	1%
CCC(=NCCO)c1c(O)n(C2CCCCC2)c(=O)[nH]c1=O	3%	16%	-4	-3%	6%	38%
O=C1NC(=O)C(=Cc2ccc(-c3cc(Cl)ccc3[N+](=O)[O-])o2)C(=O)N1	?	25µM*	-53*	45µM*	-29%	?
